Source: PubChem BioAssay AID887 (National Center for Advancing Translational Sciences (NCATS), 2007)
Out of some 74,000 compounds screened, about 1,100 (1.5%) were called active. Roughly 5% stayed inconclusive and do not appear here. This is one part of a sample in which actives are shown more often than they occur. A number with no mark means an inactive call. Calls come from the whole dose curve; as a rule, active = well fitted inhibition curve with a large enough effect; inconclusive = small, poorly fitted or top-dose-only effect; inactive = no such curve, though single readings can be large or run the other way.

molecular target: Polyunsaturated fatty acid lipoxygenase ALOX15 (Homo sapiens) (UniProt P16050); assay: qHTS Assay for Inhibitors of 15-hLO (15-human lipoxygenase); details: purified 15hLO-1, xylenol orange hydroperoxide absorbance; series mostly up to 57.1 µM; activity change, negative = inhibition: at the top concentration; note: nearly all actives have a fitted effect of over 55% in size
Method in brief: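 Hydroperoxide formed from arachidonic acid (50 uM) by purified human 15hLO-1 (40 nM) oxidizes ferrous iron, and the ferric-xylenol orange complex is read at 573 versus 405 nm. Compounds were preincubated 15 min; reaction ran 6 min at room temperature.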
% is set by controls: 0 for no effect and ±100 for the full control effect; potency is the fitted concentration of half-maximal effect.

Polyunsaturated fatty acid lipoxygenase ALOX15 (Homo sapiens), sequence (P16050 whole entry, looked up): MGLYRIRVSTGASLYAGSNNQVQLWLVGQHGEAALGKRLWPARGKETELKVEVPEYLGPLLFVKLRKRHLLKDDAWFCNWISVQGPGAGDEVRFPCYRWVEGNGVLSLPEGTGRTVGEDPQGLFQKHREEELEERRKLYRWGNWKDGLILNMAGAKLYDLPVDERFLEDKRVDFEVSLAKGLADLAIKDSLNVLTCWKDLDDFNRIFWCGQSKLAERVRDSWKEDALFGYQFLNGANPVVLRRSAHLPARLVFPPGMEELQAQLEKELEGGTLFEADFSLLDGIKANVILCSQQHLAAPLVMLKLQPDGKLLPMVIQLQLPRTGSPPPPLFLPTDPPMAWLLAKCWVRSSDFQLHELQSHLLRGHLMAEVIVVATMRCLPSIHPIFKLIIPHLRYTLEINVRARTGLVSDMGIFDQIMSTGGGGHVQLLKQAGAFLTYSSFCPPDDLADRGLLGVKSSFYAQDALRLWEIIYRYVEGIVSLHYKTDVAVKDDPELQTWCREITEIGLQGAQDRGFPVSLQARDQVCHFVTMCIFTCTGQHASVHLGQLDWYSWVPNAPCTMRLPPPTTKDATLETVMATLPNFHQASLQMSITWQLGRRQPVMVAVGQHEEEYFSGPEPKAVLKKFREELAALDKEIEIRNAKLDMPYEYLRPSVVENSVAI

| SMILES | activity change, negative = inhibition | Potency |
| --- | --- | --- |
| CC(=O)OCC(=O)C1CCC2C3CCC4=CC(=O)CC[C@@]4(C)C3CC[C@]12C (stereo not given in full) | -4.9% (inactive) |  |
| CCCSC1=C(C#N)C(c2ccccc2C)C(C(=O)OC)C(=O)N1 (stereo not given) |  | 12.6 µM (active) |
| COc1cccc([C@H](O)Cn2cc(-c3ccc(CON=C(C)C)cc3)nn2)c1 | 15.5% [at 11.4 µM] |  |
| N#Cc1ccccc1-n1c(N)c(C(=O)N2CCCC2)sc1=S |  | 20 µM (active) |
| N#CC1=C(N)Oc2c(sc3ccccc23)C1c1ccco1 (stereo not given) |  | 3.98 µM (active) |
| COc1c(C(C)C)oc2cc3oc(=O)ccc3cc12 | 1.8% (inactive) |  |
| COc1ccccc1C(=O)n1nc(-c2ccccc2)nc1N |  | 12.6 µM (active) |
| CCCCCCCCCc1ccc(OCCOCCOCCOCCOCCOCCOCCOCCOCCO)cc1 | 6.97% (inactive) |  |
| CC(=O)Oc1c2c(c3c(c1CC=C(C)C)O[C@@]14C(=CC5CC1C(C)(C)OC4(C/C=C(\C)C(=O)O)C5=O)C3=O)OC(C)(CCC=C(C)C)C=C2 (stereo not given in full) | -15.5% (inactive) |  |
| COCn1c(COc2ccccc2)nc2ccccc21 | -9.11% [at 11.4 µM] |  |
| Oc1ccc(-c2csc(Nc3cccnc3)n2)cc1 | -7.34% (inactive) |  |
| CCCCc1nc2ccccc2c(=O)n1NC(=O)c1c(O)c2cccc3c2n(c1=O)CC3 | 15.9% (inactive) |  |
| COc1ccc2[nH]cc(CCNc3ncnc4ccc(-c5ccc(C(=O)N(C)C)cc5)cc34)c2c1 | -25.2% (inactive) |  |
| N#CC(C(=O)c1ccc(S(=O)(=O)N2CCCCCC2)cc1)c1nc2ccccc2[nH]1 (stereo not given) | 7.16% (inactive) |  |
| CCCc1[nH]nc2c1C(c1ccc(OC(=O)c3ccco3)cc1)C(C#N)=C(N)O2 (stereo not given) | 2.65% (inactive) |  |
| C=CCSc1nc2c(c(=O)[nH]1)C(C(C)C)C(C#N)=C(N)O2 (stereo not given) | 5.58% (inactive) |  |
| CCOC(=O)CSC1=C(C#N)C(c2sccc2C)CC(=O)N1 (stereo not given) | 1.77% (inactive) |  |
| CC1(C)OC2CO[C@]3(COS(N)(=O)=O)OC(C)(C)OC3C2O1 (stereo not given in full) | 0.158% (inactive) |  |
| Clc1ccc(CSc2nnc([C@@H]3CCCN3)o2)cc1 | 2.51% (inactive) |  |
| c1ccc(CSc2nnc(-c3ccco3)n2Cc2ccccc2)cc1 | -5.84% (inactive) |  |
| CC1O[C@@H](Oc2c(-c3ccc(O)c(O)c3)oc3cc(O)cc(O)c3c2=O)C(O)C(O)C1O (stereo not given in full) | -14% (inactive) |  |
| O=C(O)[C@@H](O)Cc1ccccn1 | 2.76% [at 11.4 µM] |  |
| CN(C)CCCCNC(=O)c1ccc(Cc2nc3ccccc3[nH]2)cc1 | 0.142% (inactive) |  |

| SMILES | activity change, negative = inhibition | Potency |
| --- | --- | --- |
| Cc1nc2ccccc2c(=O)n1CCCn1ccnc1 | 17.1% (inactive) |  |
| Cn1c(COc2ccc(Cl)cc2)nc2ccccc2c1=O |  | 25.1 µM (active) |
| CCC(=O)Nc1sc(C(=O)N2CCCCC2)c(C)c1C#N | inactive |  |
| Cc1ccc(C2CC(c3cccc(C)c3)n3nc(N)nc3N2)cc1 (stereo not given) | 12% (inactive) |  |
| CN1CCCC1CCO[C@@](C)(c1ccccc1)c1ccc(Cl)cc1 (stereo not given in full) | -10.4% (inactive) |  |
| COC(=O)NC(c1ccccc1)[C@]1(C(C)=O)CCCC1=O (stereo not given in full) | 9.57% [at 11.4 µM] (inactive) |  |
| c1cnn(-c2cc(N3CCOCC3)ncn2)c1 | 14.7% (inactive) |  |
| Cc1c(O)cc(O)c2c(=O)c(-c3ccc(O)cc3)coc12 | 6.83% (inactive) |  |
| Cc1ccc(C(C(=O)NC2CCCCC2)N(C(=O)c2csnn2)C2CC2)o1 (stereo not given) | 3.9% (inactive) |  |
| CCCc1[nH]nc2c1C(c1ccc(Br)s1)C(C#N)=C(N)O2 (stereo not given) |  | 15.8 µM (active) |
| CCC1(C)CC(=O)NC1=O (stereo not given) | -0.342% (inactive) |  |
| O=C(CSc1nnc(-c2ccco2)n1-c1ccccc1)NCCc1ccccc1 |  | 6.31 µM (active) |
| CCc1ccc2oc(-c3ccc(N)cc3)nc2c1 | -9.99% (inactive) |  |
| Cc1cc(C)cc(C#CC2C=CC(Oc3ccc(C4CCCC4)cc3)C(CO)O2)c1 (stereo not given) | -14.1% [at 11.4 µM] |  |
| COC(=O)Nc1c(C)n(C)n(-c2ccccc2)c1=O | 6.02% (inactive) |  |
| CC1(C)SC2C(NC(=O)COc3ccccc3)C(=O)N2C1C(=O)O (stereo not given) | -9.13% (inactive) |  |
| CC(C)CN1CCc2nc(-c3ccccc3)c3c(c2C1)COC(C)C3 (stereo not given) | -12.9% [at 11.4 µM] |  |
| C=CCn1c(SCC(=O)Nc2nc3ccccc3s2)nnc1-c1ccccc1O |  | 25.1 µM (active) |
| Nc1nnc(SCCN2C(=O)c3ccccc3S2(=O)=O)s1 | 1.23% (inactive) |  |
| COc1c(C)cccc1C(=O)Nc1cc(Cl)ccc1N1CCOCC1 | -17% (inactive) |  |
| Cc1cccc(-c2cc(=O)c3cc(C)ccc3o2)c1 | -10.3% [at 25.6 µM] |  |
| COc1ccc(CCC(=O)c2c(O)cc(OC3OC(CO)C(O)C(O)C3O[C@@H]3OC(C)C(O)C(O)C3O)cc2O)cc1O (stereo not given in full) | -1.92% (inactive) |  |
